Source: PubChem BioAssay
Pf Dd2 growth = blocks in vitro growth of P. falciparum Dd2 | 4.3% of 120,000 active | AID 1347417 | Potency, µM (series often up to 28.9 µM), without a hit: at the top dose activity, negative = inhibition, actives largely listed as inhibitors | P. falciparum Dd2 growth, SYBR Green, 72 h; active = well fitted inhibition curve with a large enough effect;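 note: plate controls were DMSO vehicle for no effect and reference drug for full effect; nearly all actives have a fitted effect of over 65% in size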
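Infected erythrocytes (Dd2, 0.3% parasitemia, 2.5% hematocrit final) are added to compound in RPMI-1640/Albumax II medium, grown 72 h at 37C in low oxygen, then lysed with saponin/Triton-X containing SYBR Green and read by fluorescence.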
An asterisk follows results filed as active; i = inactive; [ ] = remark or other dose. This is one part of a sample in which hits are shown more often than they occur. Potency is the fitted concentration of half-maximal effect.

SMILES	Pf Dd2 growth
CC(C)NC(=O)NC1CC2(CCN(C(=O)Cc3cnc[nH]3)CC2)c2ccccc21 (configuration not stated)	57.2%
CC(C)CCN1C[C@H]2[C@H](C1)[S+](=O)([O-])C(C)(C)C(=O)N2Cc1ccc(O)cc1	-12.5%[44.1 µM]
COc1ccc(OC2CN(Cc3ccsc3)C2)cc1	-0.5%[44.1 µM]
CCOc1ccc(NC(=O)N(Cc2c[nH]c3ccccc23)C2CCCCC2)cc1	-29.7%
COCCOCc1nc(C2CCN(C(=O)Nc3ccccc3F)CC2)no1	16.0%
O=C(Cn1c(=O)n(-c2ccccc2)c(=O)c2ccc(C(=O)NCc3ccc4c(c3)OCO4)cc21)Nc1ccc(Br)cc1F	8.91µM*
COc1ccc(-c2noc(CN(C(=O)c3ccccc3Cl)C(C)C)n2)cc1	-3.7%
Cc1ccc(-c2nonc2NC(=O)c2ccc(F)cc2)cc1C	31.8%
COc1ccc(CN2C(=O)[C@@H]3C[C@@H](CN3Cc3ccc(S(C)(=O)=O)cc3)Oc3ccccc32)cc1	i
COc1cccc(S(=O)(=O)N2CCC(Cc3nncn3C)C2)c1 (configuration not stated)	31.8%
COc1ccc(C(=O)N2CCC3(CCC3OC)CC2)cc1 (configuration not stated)	5.1%
COc1nc2c(cc1CNC(=O)C1COCCO1)C(=O)N(C1CCCC1)C2 (configuration not stated)	-19.1%
COc1ccc(CCN(Cc2ccccc2F)CC2(O)CCCNC2)cc1 (configuration not stated)	12.6µM*
CNC(=O)c1cccc(-c2cnc(Nc3cccnc3OC)c3c2CCO3)c1	i
COCCCNC(=O)C1CC(=O)N(c2n[nH]c3cc(Br)ccc23)C1 (configuration not stated)	4.3%
OC1Cc2ccccc2C12CCN(Cc1cn(-c3ccccc3)nn1)CC2 (configuration not stated)	-11.6%
O=C(NCc1cccc(Cl)c1)c1cc2c(s1)CCN(C(=O)c1ccccc1)C2	10µM*
COc1ccc(CCC(=O)N2CCC[C@H]2c2nc(-c3ccccc3)no2)cc1	i
COc1ccccc1C(=O)Nc1sc(Nc2ccccc2)nc1C(N)=O	39.7%
O=C(Nc1cccc(-c2nnc3n2CCCC3)c1)C1CCCC1	i
CCOc1cc(C(=O)NC2CCN(c3cc(-c4ccccc4)[nH]n3)C2)cc(OCC)c1OCC (configuration not stated)	5.01µM*
CCOc1ccc(CN2CCc3nc(N4CCN(c5ccccn5)CC4)ncc3C2)cc1OC	-28.3%
COc1cccc(C(=O)N2CCC3(CC2)N=C(c2ccc(Cl)cc2)NO3)c1	i
Cc1cc(Nc2cccc(C(F)(F)F)c2)nc2ccc(NC(=O)c3ccc(N(C)C)cc3)cc12	2.82µM*
CCOc1ccccc1NC(=O)C[C@H]1NC(=O)c2ccccc2NC1=O	-8.3%
SMILES	Pf Dd2 growth
Cc1nnc(CN(C)C(=O)CC(c2ccccc2)c2ccc(Cl)cc2)o1 (configuration not stated)	-2.3%
CC(C)(C)c1ccc(-c2cc(C[C@H]3CNCC[C@H]3CC(=O)NCc3ccc(F)cc3)no2)cc1	-2.9%
CC(C)c1ccc(S(=O)(=O)N2CCC3(CCCNC3)C2)cc1 (configuration not stated)	5.01µM*
COc1ccc(Nc2nc3ccc(Cl)cc3nc2-n2nc(C)cc2C)cc1	44.5%
COCCCNC(=O)[C@@H]1Cc2cn(Cc3nccn3C)c3cccc(c23)[C@H](CC(C)C)N1	-4.2%[44.1 µM]
Cc1ccc(CN2CC(Oc3ccccc3C(=O)N3CCOCC3)C2)cc1C	2.82µM*
CN1C(=O)CS(=O)(=O)C12CCN(C(=O)c1ccc3c(c1)OCO3)CC2	11.3%
OCC1(CN2CCCC2)CCN(Cc2cc(F)cc(F)c2)CC1	i
O=C(CCC1N=C2c3ccccc3N=C(SCc3cccc(Cl)c3)N2C1=O)NCc1cccs1 (configuration not stated)	82.2%
CCOCCNc1ncnc2c1CN(C1CCC1)C(=O)CN2C	i
COC1C(=O)N(CC2CC2)C12CCN(S(=O)(=O)c1cccc3cccnc13)CC2 (configuration not stated)	-7.5%
COC(=O)c1ccc2nc(C[C@@H]3C[C@@H](C(C)C)[C@H](CN(C)C)C=C3C)[nH]c2c1	12.6µM*
CC(=O)N1CCCC(c2nc(CCOCC3CC3)no2)C1 (configuration not stated)	-10.2%
COc1ccccc1CCN1CCCC(CN(C)C(=O)CN2C(=O)CNC2=O)C1 (configuration not stated)	5.2%
CCc1nc2c(c(-c3ccc(OC)cc3)n1)CCN(Cc1cccc(NC(C)=O)c1)CC2	12.6µM*
C[C@@H](NC(=O)Nc1cccnc1)c1onc(-c2ccc(F)cc2)c1C(=O)O	-21.2%[44.1 µM]
Cc1nnc2n1CCC(NC(=O)Cc1c[nH]c3ccccc13)CC2 (configuration not stated)	33.3%
CCC(c1cccs1)N1C(=O)[C@H]2CN(S(=O)(=O)c3cccc(OC)c3)C[C@H]2C1=O (some centres not stated)	-4.4%
CCn1nccc1C(=O)N1CCC(N2C(=O)C3(CCCCC3)C2c2ccncc2)CC1 (configuration not stated)	i
Clc1ccc(-c2cnc3n2C[C@H](CNCc2cccnc2)OC3)cc1	-10.5%[44.1 µM]
COCCn1ncc(N2CCCC(CC(=O)O)C2)cc1=O (configuration not stated)	44.0%
COc1ccc(-n2c(C)c(C(C)=O)c3cc(OC(=O)COc4ccccc4)ccc32)cc1	-18.1%
COc1ccc2c(Sc3ccccc3)c(C(=O)NCCCN3CCCCC3)[nH]c2c1	11.2µM*
COCCOc1ccc2c(n1)CCN(C(=O)Cc1ccccc1)C2	-22.3%
Cc1ccccc1Cn1c(SCc2ccc(C(=O)N3CCCCC3)cc2)nc2ccncc21	7.94µM*
SMILES	Pf Dd2 growth
O=C(NCCCc1ccccc1)C1CN(Cc2ccccc2)C(=O)N1 (configuration not stated)	6.9%[44.1 µM]
Cc1ccc(CNC(=O)c2ccc(Nc3nc4ccccc4n4nnnc34)cc2)cc1	-2.9%
COCC(=O)N1CCNC[C@H]1C(=O)N[C@@H](Cc1ccc(OC)cc1)C(=O)OC	21.6%[44.1 µM]
O=C(Cn1cnnn1)N1CCc2onc(-c3cccc4ccccc34)c2C1	5.7%
Cc1cc2cc(-c3c(C)noc3C)nc(NCC3CC3)c2o1	i
CCOC(=O)c1c(C)n(-c2ccccc2)c2ccc(OC(=O)COc3ccccc3)cc12	43.1%
Cc1ccc2c(n1)N(C)[C@H](CO)CCN(Cc1ccccc1Cl)C2	-25.4%[44.1 µM]
O=C(N[C@@H]1CN(Cc2ccc(F)cc2F)C[C@H]1CO)c1cnccn1	-10.0%
O=C(c1ccco1)N1CCC2(CC1)CC(N(Cc1ccc(F)cc1)C1CC1)CCO2 (configuration not stated)	2.82µM*
O=S(=O)(Cc1ccccc1)NC[C@H]1Cn2c(-c3ccc(Cl)cc3)cnc2CO1	-7.4%[44.1 µM]
CS(=O)(=O)N1CCC(C2CCN(C(=O)c3ccc(F)c(Cl)c3)C2)CC1 (configuration not stated)	-13.2%
O=S(=O)(c1ccccc1C(F)(F)F)N1CCC2(CCCNC2)C1 (configuration not stated)	7.94µM*
CCOC(=O)c1cccc(NC(=O)c2c(C)oc3ccn(Cc4ccc(F)cc4)c(=O)c23)c1	-15.8%
COc1cc(CN2CCc3nc(N4CCN(C)CC4)[nH]c(=O)c3CC2)cc(OC)c1OC	i[5.79 µM]
Cc1cc(NC(=O)N2CCC(n3cnnc3C3CC3)C2)ccc1Br (configuration not stated)	-8.4%
C[C@H]1[C@@H]2[C@@H](O)C([C@H](C)C(=O)NCc3ccccc3)CC[C@@]2(C)CC[C@@H]1NC(=O)c1ccc(C#N)cc1 (some centres not stated)	i
CN(C)C[C@@H]1CN(c2ncccn2)C[C@H]1NC(=O)Cc1cccc(F)c1	-27.5%
Cc1ccc(C(=O)N2CCC(Oc3ncccc3C(=O)N3CCCCC3)C2)cc1F (configuration not stated)	-2.0%
Cc1ccc(C(=O)Nc2ccc3c(N4CCOCC4)ncnc3c2)cc1F	-19.2%
CCOc1ccc(C(=O)NCCn2cccc2-c2nc(-c3ccccc3)no2)cc1OCC	10µM*
COc1ccc(CCNC(=O)c2ccc3c(c2)N=C(C)c2cc(C)ccc2S3)cc1OC	11.2µM*
CCN1c2cc(C(=O)Nc3cc(F)cc(F)c3)ccc2C(=O)N2CCCCC21 (configuration not stated)	-27.2%
